DRD3 antagonist: qHTS of D3 Dopamine Receptor Antagonist: qHTS | D(3) dopamine receptor (Homo sapiens), P35462 | D3R cells, DiscoveRx beta-arrestin luminescence, antagonist mode; hits give low values | max response, negative = inhibition, % | actives 2.5% (n = 360,000); in the data active = max response below about -50%; inconclusive = no clear call, values can overlap the other calls; note: % is set by controls: 0 for no effect and ±100 for the full control effect
Target sequence (P35462 whole entry, looked up): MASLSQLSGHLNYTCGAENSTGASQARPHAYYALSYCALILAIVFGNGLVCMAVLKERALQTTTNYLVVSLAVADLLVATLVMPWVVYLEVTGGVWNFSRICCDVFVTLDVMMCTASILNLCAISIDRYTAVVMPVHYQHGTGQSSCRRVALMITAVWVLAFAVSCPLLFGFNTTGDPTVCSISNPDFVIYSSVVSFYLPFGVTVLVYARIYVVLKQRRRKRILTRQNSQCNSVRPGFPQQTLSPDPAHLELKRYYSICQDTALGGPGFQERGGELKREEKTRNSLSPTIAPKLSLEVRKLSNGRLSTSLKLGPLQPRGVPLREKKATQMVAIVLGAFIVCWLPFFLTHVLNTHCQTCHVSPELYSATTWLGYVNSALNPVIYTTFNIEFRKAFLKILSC
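Cells plated overnight at 1500 cells/well, then exposed to library compounds with dopamine controls for 90 minutes at 37 degrees C. DiscoveRx reagent added for 30–60 minutes at room temperature; luminescence read, quantitative HTS format.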
D1 potentiator: Potentiators of Human D1 Dopamine Receptor: qHTS; D(1A) dopamine receptor (Homo sapiens), P21728; HEK293 TREx D1 cells, calcium flux, dopamine EC20 potentiation; potentiation, % at 10 µM; actives 0.036% (n = 360,000); AID 504651, 2011; in the data active = potentiation above about 30%; note: 0% is about no effect
D3 ag: qHTS of D3 Dopamine Receptor Agonist: qHTS | D(3) dopamine receptor (Homo sapiens), P35462 | D3R DiscoveRx beta-arrestin cells, luminescence, 90 min | max activation, % | actives 0.58% (n = 410,000); in the data active = max activation above about 30%; note: 0% is about no effect
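Agonist mode: compounds and dopamine controls were applied to plated cells for 90 min at 37 degrees C after an overnight attachment at 1500 cells/well. Luminescent read-out followed 30 - 60 minutes at room temperature with DiscoveRx detection reagent.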
D1 agonist: Allosteric Agonists of the Human D1 Dopamine Receptor: qHTS; D(1A) dopamine receptor (Homo sapiens), P21728; HEK293 T-REx D1 cells, calcium flux, agonist mode; activation, % at 2 µM; actives 1% (n = 360,000); AID 504660, 2011; in the data active = activation above about 30%; note: 0% is about no effect
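Tetracycline-induced HEK293 TREx D1 cells, force-coupled to calcium signalling, were dye-loaded with a no-wash calcium kit. Compound was pin-added after a 10 s baseline. Fluorescence was read kinetically at 1 cycle/s for 180 s, with calcium rises flagged as agonism.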
D1 antagonist: Antagonist of Human D 1 Dopamine Receptor: qHTS; HEK293 TREx D1 cells, calcium flux, dopamine EC80; hits give low values; D(1A) dopamine receptor (Homo sapiens), P21728; actives 3.2% (n = 360,000); activity change, negative = inhibition, % at 10 µM; in the data active = activity change below about -30%; note: % is set by controls: 0 for no effect and ±100 for the full control effect
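Kinetic fluorescence of a calcium dye serves as the read-out. D1-expressing Hek293 Trex cells, induced overnight at 30 C, are exposed to compound for 180 s before an EC80 dopamine addition, then read 180 s further.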
ERG Ets-DNA blk: qHTS for Small Molecule Inhibitors of the ERG Ets/DNA interaction; fluorescence polarization, His-ERG Ets domain / labelled DNA; actives 0.028% (n = 370,000); Transcriptional regulator ERG (Homo sapiens), P11308; Potency, µM (doses to about 76.9 µM), inactives show top-dose FP activity, negative = inhibition, usual class: inhibitors; active = well fitted inhibition curve with a large enough effect in the polarisation, with a control signal flat; inconclusive = small, poorly fitted or top-dose-only effect, or effect the other way, or a change in a side signal; inactive = no such curve, though single readings can be large or run the other way; the % refers to the polarisation;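 note: polarization taken with two DNA probes labelled with fluorescein and Texas red; potency is the fitted concentration of half-maximal effect; % of control where 0% means no effect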
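His-tagged ERG Ets domain (1 uM in the protein solution; 300mM KCl, 50mM Tris-HCl, 1mM EDTA, 1mM DTT, pH 7.5) received compound, then a probe mix of 5 nM fluorescein-DNA and 100nM Texas-615-DNA. Fluorescence polarization was read for both dyes.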
Starred values were filed as active, the others as inactive; ? = inconclusive; nt = no result shown. The list is not random: actives were taken first. Their share in the collection is about 6.1%.

SMILES	DRD3 antagonist	D1 potentiator	D3 ag	D1 agonist	D1 antagonist	ERG Ets-DNA blk
O=C(OCn1nnc2ccccc2c1=O)c1cc2ccccc2o1	8.9	-5.2	4.9	1.8	-31.7*	7.9%
Cc1ccc2c(c1)-c1c(ssc1=S)C(C)(C)N2C(=O)c1ccco1	-61.8*	-3.4	-26.0	-1.7	7.6	nt
O=C(NCc1cccnc1)c1cccc2c1C(=O)N(C1CCCCC1)C2	6.7	-5.7	1.6	-1.0	-57.8*	1.0%
O=C(COc1ccc(Br)cc1)Nc1ccncc1	19.3	-6.8	-1.9	10.7	-4.2	-10.2%
CCOc1ccc(NC(=O)CN(C)C(=O)c2ccccc2Cc2ccccc2)cc1OCC	27.1	nt	3.2	6.5	-45.4*	-6.3%
O=C(CCc1nc(-c2ccccc2)no1)Nc1cc(C(F)(F)F)ccc1Cl	-0.6	5.7	7.6	60.9*	14.0	-0.9%
O=[N+]([O-])c1ccc(CNc2ccc(Cl)cc2)s1	-8.3	-9.1	6.1	5.1	-37.3*	5.4%
O=C(/C=C/c1ccc(Cl)cc1)Nc1ccc(CN2CCOCC2)cc1	-20.9	-6.2	12.6	14.1	-18.7	12.9%
CCOC(=O)N1CCN(C(=O)c2oc3ccc(S(=O)(=O)N4CCCCC4)cc3c2C)CC1	18.5	-0.7	44.0*	4.7	9.9	1.2%
CCCCN1Cc2ccccc2Oc2cc(Br)ccc2S1(=O)=O	6.7	nt	-18.5	nt	nt	-1.7%
Cc1onc(-c2ccccc2Cl)c1C(=O)NCc1nc(-c2ccc(C(F)(F)F)cc2)no1	5.0	1.0	-1.9	8.8	-37.5*	14.4%
O=Cc1c(Sc2ccccn2)nc2ccccn2c1=O	-51.7*	8.4	2.7	0.9	-0.6	11.2%
CN(C(=O)COC(=O)C1CCN(S(=O)(=O)c2c(Cl)cccc2Cl)CC1)C1CCCCC1	9.0	-4.8	-0.1	27.4	-0.1	9.8%
CN(C)S(=O)(=O)c1ccc2c(c1)nc(CCC(=O)NCC1CCCCC1)n2C	?	1.0	-7.4	2.2	-6.7	-2.5%
CCCCCn1c(=S)[nH]c2cc(C(=O)N3CCCC3)ccc2c1=O	3.3	-1.9	-1.5	5.7	-12.5	3.1%
CCCNC(=O)COC(=O)c1cc(SC)ccc1Cl	-19.6	-3.1	-0.8	-0.6	1.3	4.4%
O=C(Nc1nnc(S(=O)(=O)N2CCc3ccccc32)s1)c1ccccc1	nt	-0.8	-15.6	0.0	7.8	1.0%
Cc1ccccc1CNC(=O)Nc1ccc2c(c1)N(C)C(=O)c1ccccc1S2	nt	-3.4	4.6	1.3	-38.5*	0.3%
O=C(/C=C/NNC(=O)c1ccccc1O)c1ccccc1	-0.3	-14.1	-5.2	1.8	-28.3	16.8%
COc1cc(-c2oc3ccc(C)cc3c(=O)c2O)cc(OC)c1OC	nt	1.9	5.5	23.8	-13.6	8.3%
CN(CC(=O)NC(=O)NCc1ccccc1)CC(=O)Nc1ccc(Cl)c(C(F)(F)F)c1	12.1	2.7	8.8	9.9	-26.3	-7.5%
Cc1ccc2ccc(C(Nc3cccc(C(F)(F)F)c3)c3cccnc3)c(O)c2n1 (stereo unspecified)	-127.5*	7.7	-18.1	4.0	-4.1	-0.2%
Cc1cc(C)n(CCCNC(=O)c2ccc(C)o2)n1	1.4	-1.8	-3.5	5.4	1.8	7.9%
Cc1cccc(NC(=O)CSc2nc(C)c(CC(=O)c3ccc(Br)cc3)c(C)c2C#N)c1C	-53.4*	1.6	1.9	-2.0	-0.8	-1.9%
Fc1ccccc1-c1nc(NCc2ccco2)c2ccccc2n1	-21.2	-5.3	-6.0	3.3	-9.0	1.7%
SMILES	DRD3 antagonist	D1 potentiator	D3 ag	D1 agonist	D1 antagonist	ERG Ets-DNA blk
COc1cc(/C=C2\COC/C(=C\c3cc(OC)c(OC)c(OC)c3)C2=O)cc(OC)c1OC	-62.7*	3.2	-11.8	0.6	7.4	13.1%
Cc1cc2c(c(=O)n1Cc1cccnc1)C(c1cccs1)C(C#N)=C(N)O2 (stereo unspecified)	-51.0*	4.0	-7.1	3.7	-13.5	5.1%
O=C(O)c1ccccc1C(=O)N1CC=C(c2ccccc2)CC1	-14.5	-3.3	-11.1	2.2	-39.0*	-6.7%
Cc1ccc(S(=O)(=O)N2CCCCC2)cc1NC(=O)C1CCN(C(=O)OC(C)(C)C)CC1	-6.3	nt	-1.1	nt	nt	nt
N/C(=N\OC(=O)CC1CCCCC1)c1cccnc1	-151.4*	-3.9	-1.2	0.6	5.8	-2.9%
Cc1ccc(Cn2nc(-c3ccccc3)nc2-c2ccccc2)cc1	3.5	nt	1.4	nt	nt	2.0%
COc1ccc(C)cc1NC(=O)CN1C(=O)COc2ccc(C)cc21	9.1	-2.1	-1.3	0.2	7.7	6.4%
COc1ccc(CNC(=O)CSc2ncc3c(n2)-c2cc(Cl)ccc2N(Cc2ccccc2)S3(=O)=O)cc1	nt	-7.8	7.3	5.6	-42.8*	0.8%
O=C(NCC1CCCCC1)c1cc(Br)ccc1Cl	5.8	0.7	-11.9	-0.5	-32.1*	2.3%
COc1ccc([N+](=O)[O-])cc1/C=N/NC(=O)CNC(=O)c1cccc(F)c1	-116.9*	1.9	-30.2	-1.3	-11.3	-20.2%
CNCCCOc1ccc(Cl)cc1C(C)(C)C	?	-13.6	-12.0	22.6	4.9	31.1%
O=C(O)c1ccc(Nc2nc3ccccc3nc2NS(=O)(=O)c2cccs2)cc1	-4.8	0.1	4.8	1.5	-0.6	-3.6%
Cc1cccc(C)c1OCc1nnc(SCC(=O)NCc2ccccc2)o1	11.9	2.2	38.4*	4.2	6.4	-0.2%
COc1ccc(CNC(=S)Nc2ccc(F)c(Cl)c2)cc1	3.5	1.9	3.5	25.7	-8.0	-6.8%
COC(=O)c1ccccc1NC(=O)c1nc(S(=O)(=O)Cc2cccc(C)c2)ncc1Cl	nt	-2.1	8.3	0.8	-13.9	-1.9%
O=C(Nc1cccnc1)c1ccc(-c2ccccc2)cc1	-5.7	-9.2	0.0	5.2	-30.3*	4.1%
Cc1ccc(OCCNC(=O)c2cccc(S(=O)(=O)NCc3ccccc3)c2)cc1	6.3	-1.8	-12.6	40.6*	-34.5*	-10.8%
